Tb PYK inh: qHTS of Trypanosoma Brucei Inhibitors; pyruvate kinase (Trypanosoma brucei), Q57TT1; TbPYK enzyme, Kinase-Glo Plus ATP luminescence, 45 min; Potency, µM (highest dose often 76.8 µM), without a hit: at the highest dose activity, negative = inhibition, usual class: inhibitors; 410,000 compounds, 0.12% hits; note: nearly all actives have a fitted effect of over 50% in size
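Glycolytic pyruvate kinase of T. brucei was incubated with substrate, test compound and 130 uM ADP for 45 minutes at room temperature. Luminescent Kinase-Glo Plus signal was measured after 10 minutes.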
RE007 growth inh: qHTS Assay for Inhibitors of the HIV-1 protein Vpr | S. pombe RE007 Vpr strain, BacTiter-Glo ATP luminescence, 24 h | Potency, µM (titrated, usually from 92.2 µM), for the others: at the top dose activity change, negative = less growth, actives largely listed as inhibitors | 360,000 compounds, 0.21% hits | AID 651644, 2012; active = well fitted falling curve with a large enough effect; inconclusive = small, poorly fitted or top-dose-only effect; inactive = no such curve, though single readings can be large or run the other way; note: nearly all actives have a fitted effect of over 50% in size
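Fission yeast RE007 carrying one integrated HIV-1 vpr copy, seeded at OD 0.01 in PMG+AL medium with 23 nL pinned compound. Grown 24 h at 30 degrees; viability read by BacTiter-Glo luminescence after 5 min.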
LmPK inhibitor: qHTS Assay for Inhibitors of Leishmania Mexicana Pyruvate Kinase (LmPK) | Q27686 | purified LmPK, Kinase-Glo ATP luminescence, 1 h | Potency, µM (series often up to 57.5 µM), inactives show at the highest dose activity change, negative = inhibition, actives largely listed as inhibitors | 290,000 compounds, 0.37% hits | AID 1721, 2009
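0.1 nM LmPK, 0.5 mM PEP, 0.1 mM ADP; 50 mM imidazole pH 7.2, 7 mM MgCl2, 50 mM KCl; 1 h RT. Kinase-Glo luminescence readout, normalized to no-enzyme (full inhibition) and uninhibited wells.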
Giardia FBPA inh: qHTS Assay for Inhibitors of Fructose-1,6-bisphosphate Aldolase from Giardia Lamblia | 290,000 compounds, 0.71% hits | A8B2U2 | purified Giardia FBPA | Potency, µM (series often up to 59.6 µM), for inactives: at the highest dose activity, negative = inhibition, usual class: inhibitors | AID 2451, 2010; note: nearly all actives have a fitted effect of over 55% in size
Target sequence (A8B2U2 whole entry, looked up): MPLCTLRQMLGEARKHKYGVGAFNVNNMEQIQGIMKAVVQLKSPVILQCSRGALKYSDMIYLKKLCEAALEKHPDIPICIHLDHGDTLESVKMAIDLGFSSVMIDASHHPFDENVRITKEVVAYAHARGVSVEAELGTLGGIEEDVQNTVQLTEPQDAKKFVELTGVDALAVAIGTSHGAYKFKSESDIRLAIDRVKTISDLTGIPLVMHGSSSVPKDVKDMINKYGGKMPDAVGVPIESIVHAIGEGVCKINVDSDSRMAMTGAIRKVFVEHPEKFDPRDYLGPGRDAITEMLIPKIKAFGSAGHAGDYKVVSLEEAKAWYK
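40 nM FBPA preincubated 10 min at RT with compound (up to 57.5 uM final), then substrate plus GAPDH/TPI/NAD/arsenate coupling and diaphorase/resazurin added. Fluorescence read after 20 min at RT, 525/598 nm.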
Active calls of the source: *; ? = inconclusive; nt = not tested or not shown; [ ] = dose if it differs, or a comment. Most compounds without a hit are left out; they make up all but 0.95% or so of the library. Unless noted, calls come from the whole dose curve; as a rule, active = well fitted curve in the direction sought with a large enough effect; inconclusive = small, poorly fitted or top-dose-only effect, or another doubt; inactive = no such curve, though single readings can be large; an effect the other way counts as inactive or inconclusive. % is set by controls: 0 for no effect and ±100 for the full control effect; potency is the fitted concentration of half-maximal effect.

SMILES	Tb PYK inh	RE007 growth inh	LmPK inhibitor	Giardia FBPA inh
O=C(O)c1cc(/C=C/c2ccc(N3CCOCC3)c([N+](=O)[O-])c2)nc2ccccc12	-5%	-12%	?	-7%
CCN(CC)S(=O)(=O)c1cccc(C(=O)N/N=C/c2cccc(O)c2O)c1	-11%	-17%	-2%	?
CCOc1ccc(CN(C)CC(=O)NCc2ccccc2)cc1	3%	7%	2%	6%
O=c1c(O)cc(C2Oc3cc(O)cc(O)c3CC2O)cc2c(C3Oc4cc(O)cc(O)c4CC3O)cc(O)c(O)c12 (stereo unspecified)	nt	nt	nt	0.89µM*
CC(=O)c1ccc(-c2nc3ccccc3n2C)o1	-24%	-15%	16µM*	-14%
COc1ccc2c(c1)CC/C(=C\Nc1ccc3c(c1)OCO3)C2=O	-18%	0%	-1%	7.9µM*
Fc1cccc(Cc2c(-c3ccco3)nc3ccc(Br)cn23)c1	25µM*	-10%	nt	nt
O=C(Nc1ccccc1)Nc1ccc(C(=O)N2CCCC2)cc1	?	-57%	16µM*	-6%
CN(Cc1cccnc1)Cc1cn(C)nc1-c1ccc(Oc2ccccc2)cc1	5%	-7%	4%	1%
Cc1cc(C)nc(-n2nc(C)c3c2N(Cc2ccccc2C)C(=O)CC3c2ccc(Cl)cc2)n1 (stereo unspecified)	4%	nt	nt	nt
Cn1c(=O)c2c(nc(SCC(=O)O)n2Cc2cc3c(cc2Cl)OCO3)n(C)c1=O	25µM*	2%	-8%	-16%
O=C(Nc1nnc(-c2ccc(Cl)cc2)o1)c1cccc(N2C(=O)CCC2=O)c1	-4%	-10%	-5%	27%
OC[C@H]1NC[C@H](O)[C@@H](O)[C@@H]1O	nt	nt	nt	4%
O=S1(=O)C=C(Sc2nc3ccccc3s2)c2ccccc21	2%	10µM*	-7%	1%
Cc1ccc(-c2nc3ccccc3n2C)o1	?	40µM*	14µM*	-5%
NCCNc1cccc2ccccc12	1%	nt	nt	nt
Cc1ccc(/C=C/C(=O)NCc2ccc(S(N)(=O)=O)cc2)o1	10µM*	-6%	-2%	-20%
CCOC(=O)N1CCN(C(=O)CCCCCn2c(=S)[nH]c3ccsc3c2=O)CC1	0%	-6%	-2%	?
COc1cc(OC)c(C2CC(=O)N3CN(c4ccccc4C)CSC3=C2C#N)cc1OC (stereo unspecified)	nt	nt	5%	4.5µM*
Cc1cnc(CNC(=O)C2CCC(=O)N(CCc3ccc(Cl)cc3)C2)cn1 (stereo unspecified)	0%	-12%	-7%	18%
O=C1CN=C(c2ccccc2)c2cc(Cl)ccc2N1Cc1ccc(Cl)cc1	4%	nt	nt	nt
COc1ccc(C)cc1-n1c(C)cc(C=O)c1C	1%	1%	6%	-15%
CCOC(=O)[C@@H]1[C@H]2COc3ccc(Br)cc3[C@@H]2N2C(=O)N(c3ccc(C(F)(F)F)cc3)C(=O)[C@]12C	6%	5%	-5%	-8%
COc1ccc(/C=N/Nc2nccnc2Cl)cc1	?	?	7.1µM*	-19%
COC(=O)C(CC(=O)c1ccc(Br)cc1)n1nc(C)cc1C (stereo unspecified)	?	28µM*	-7%	2%
SMILES	Tb PYK inh	RE007 growth inh	LmPK inhibitor	Giardia FBPA inh
CN1CCN(C(=S)C(=O)Nc2ccc(Br)cc2)CC1	?	6%	1%	5µM*
CCOc1ccc(C(=O)C2CCN(CC(=O)Nc3nccs3)CC2)cc1	-1%	3%	-2%	?
COc1cccc(NC(=O)c2ccc3c(c2)OCCO3)c1	-17%	?	25µM*	-1%
O=C1C([N+](=O)[O-])=C(O)c2cccc3cccc1c23	nt	nt	-13%	25µM*
COC(=O)C(CC(=O)c1ccc(C)cc1)n1nc(C)cc1C (stereo unspecified)	-3%	-12%	0%	-3%
O=C1c2cccc3cccc(c23)C(=O)N1CCCc1n[nH]c(=S)n1-c1ccccc1	7.1µM*	1%	-5%	7%
Cn1c2nc3ccccc3c-2nc2ccccc21	-15%	-24%	nt	nt
Cc1ccc2nc(-c3ccc(N4C(=O)CC(N5CCN(CCO)CC5)C4=O)cc3)sc2c1 (stereo unspecified)	1%	32µM*	-1%	0%
Cc1ccc(C(=O)c2cn(CC(=O)Nc3ccc4c(c3)OCCO4)c3nc(C)ccc3c2=O)cc1	1%	nt	nt	nt
O=C1CC(SCc2nc3ccccc3[nH]2)C(=O)N1c1cccc(F)c1 (stereo unspecified)	-7%	32µM*	2%	-19%

High-throughput results (PubChem)
